# According to PubChem BioAssay AID504832 (National Center for Advancing Translational Sciences (NCATS), 2011):
# In all, about 310,000 compounds went through this assay and about 18,000 (5.8%) were called active. Where a call stands in place of a potency, no number is given. Not shown: some 22% with an inconclusive outcome. Calls follow the shape of the dose curve; as a rule, active = well fitted inhibition curve with a large enough effect; inconclusive = small, poorly fitted or top-dose-only effect, or another doubt; inactive = no such curve, though single readings can be large or run the other way. Only a selection was taken, and actives are over-represented in it overall.
# Experiment: Primary qHTS for delayed death inhibitors of the malarial parasite plastid, 48 hour incubation
# Conditions: P. falciparum luciferase growth in erythrocytes; series mostly up to 28.7 µM
# Procedure, shortened: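 Luciferase-expressing parasites in RBCs, 2% Hct / 0.1% parasitemia final; RPMI 1640 + 0.5% Albumax; 37 C, 5% CO2, one generation; luminescence read-out, lower signal = inhibition.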
# Potency is read from the fitted curve at half-maximal effect.
row,Structure (SMILES),Potency
1,CCOC(=O)c1nnn2c1nc(N1CCN(c3ccccc3)CC1)c1ccccc12,5.22 µM (active)
2,CN(Cc1c(F)cccc1Cl)C(=O)CNC(=O)c1ccc2c(c1)OCO2,inactive
3,CC1CCCC(NC(=O)c2cc(-c3ccncc3)nc3ccccc23)C1C (stereo unspecified),inactive
4,CN(C(=O)CSc1nnc(-c2ccc(C(C)(C)C)cc2)n1C)C1CCS(=O)(=O)C1 (stereo unspecified),inactive
5,COc1cnc(-c2ccccn2)nc1Oc1ccc(C(C)(C)C)cc1,1.65 µM (active)
6,CCn1c(COc2ccccc2)nnc1SCC(=O)NCc1ccco1,inactive
7,NC(=O)CC(NC(=O)Cc1ccc(Br)cc1)c1ccc(NC2CC3CCC2C3)c([N+](=O)[O-])c1 (stereo unspecified),inactive
8,O=C(Nc1ccccc1)OCc1cn(-c2ccc(Cl)cc2)nn1,inactive
9,COC(=O)c1c(NC(=O)c2ccccc2F)sc2c1C(C(=O)OC)CC2 (stereo unspecified),inactive
10,CCc1cc(=O)oc2c(C)c(OCC(=O)N3CC[C@@]4(O)CCCC[C@H]4C3)ccc12,inactive
11,COc1ccccc1CN(C)c1nnnn1-c1ccccc1,inactive
12,Cc1ccc(CS(=O)Cc2ccc(C(=O)N3CCOCC3)o2)cc1 (stereo unspecified),inactive
13,CCOc1ccc(NS(=O)(=O)c2ccc(C(=O)NCC(c3ccccc3OC)N3CCCC3)cc2)cc1 (stereo unspecified),10.4 µM (active)
14,O=C(CSc1nnc(-c2ccco2)n1CC1CCCO1)c1ccccc1 (stereo unspecified),inactive
15,O=C(Nc1cccc(F)c1)NC1CCCc2ccccc21 (stereo unspecified),inactive
16,COC(=O)c1ccc(COc2ccc(C#N)cc2)o1,inactive
17,CC(Oc1cccc(Cl)c1)C(=O)NC1CC(C)(C)NC(C)(C)C1 (stereo unspecified),inactive
18,Cc1ccc(/C([O-])=C(/C(=S)NCc2ccco2)[n+]2ccccc2)cc1[N+](=O)[O-],10.4 µM (active)
19,O=C(C[n+]1cc(Br)cc2ccccc21)c1ccc(F)cc1,11.7 µM (active)
20,CCCCC[C@H]1CN(C2CCCCC2)C(=O)[C@@H]1CC(=O)NCc1ccc(OC)cc1,inactive
21,Cc1cccc(NC(=S)NCCc2ccc(Cl)cc2)c1C,2.94 µM (active)
22,CSCc1cc(N2CCOCC2)nc(SCc2ccc(Cl)cc2Cl)n1,13.1 µM (active)

row,Structure (SMILES),Potency
1,COc1ccccc1NC(=O)C(C)OC(=O)CC1CCCC1 (stereo unspecified),inactive
2,Cc1ccccc1-n1nc(SCC(=O)O)sc1=S,inactive
3,CC1CN(C(=O)CCC(=O)NC2CCN(Cc3ccccc3)CC2)c2ccccc2O1 (stereo unspecified),inactive
4,O=C(CSc1ccc(-c2cccs2)nn1)Nc1ccccc1F,inactive
5,Cc1c(CCC(=O)N[C@@H](CC(C)C)C(=O)O)c(=O)oc2c(C)c3oc4c(c3cc12)CCCC4,2.33 µM (active)
6,O=C(NC1C2CC3CC(C2)CC1C3)c1ccc(N2CCNCC2)c([N+](=O)[O-])c1 (stereo unspecified),inactive
7,CC1CCCC(NC(=O)c2cc(S(=O)(=O)N3CCCCC3)ccc2Cl)C1C (stereo unspecified),13.1 µM (active)
8,O=C(O)c1ccccc1CSc1nc2ccccc2s1,inactive
9,CCCCNC(=O)C1(O)c2ccccc2NC(=O)N1c1ccc(Cl)cc1 (stereo unspecified),inactive
10,Cc1cccc(NS(=O)(=O)c2cc(Cl)ccc2Cl)n1,inactive
11,COc1cc(-c2noc(C3CCCN(S(=O)(=O)c4cccc(Cl)c4)C3)n2)cc(OC)c1OC (stereo unspecified),13.1 µM (active)
12,N#Cc1cccc(CSc2ncnc(N)n2)c1,inactive
13,Cc1cc(C(=O)CCC(=O)NNC(=O)c2ccccc2O)c(C)s1,inactive
14,CCN(CC)c1ccc(/C=N/NC(=O)CNC(=O)c2cccnc2)cc1,inactive
15,CCOC(=O)CC1C(=O)NCCN1C(=O)COc1ccc(Br)cc1C (stereo unspecified),inactive
16,N#Cc1c(/N=C/N2CCCC2)oc(-c2ccccc2)c1-c1ccccc1,4.65 µM (active)
17,O=C(NCC(=O)N1CCN(c2ccccc2F)CC1)c1cccs1,inactive
18,Cc1c(Cl)cccc1NC(=S)N(Cc1ccccc1)Cc1cccnc1,10.4 µM (active)
19,COc1ccc(C)cc1N(C)C(=O)c1coc(=O)c2ccccc12,inactive
20,COc1cc2c(cc1NC(=O)CN1CCN(S(=O)(=O)c3ccc(F)cc3)CC1)oc1ccccc12,10.4 µM (active)
21,O=C(CN1CCOCC1)Nc1c(Cl)cc(Cl)cc1Cl,inactive
22,CCOCCCNC(=S)Nc1ccc2nc(N3CCN(CC)CC3)cc(C)c2c1,inactive

row,Structure (SMILES),Potency
1,COCCNc1nnc(SCC(=O)NNC(=O)c2ccco2)s1,inactive
2,COC(=O)c1cc(NC(=O)c2nn(C)c(=O)c3ccccc23)cc(C(=O)OC)c1,inactive
3,CC(C)c1nc2cc(C(=O)NC(C)c3cnn(C)c3)ccc2o1 (stereo unspecified),inactive
4,O=C(CN1CCN(S(=O)(=O)c2ccc(Br)cc2)CC1)Nc1ccccc1C(=O)c1ccccc1,13.1 µM (active)
5,CCn1c(SCC(=O)N/N=C/C=C/c2ccccc2[N+](=O)[O-])nnc1-c1ccccc1,inactive
6,CCN(CC)CCCNC(=O)c1c(O)c2cc(F)cc3c2n(c1=O)C(C)CC3 (stereo unspecified),inactive
7,COc1cc(NS(=O)(=O)c2ccc(NC(=S)NC(=O)c3ccccc3)cc2)nc(OC)n1,inactive
8,CCC1=NN2C(=N)/C(=C/c3cc(C)n(-c4ccccc4)c3C)C(=O)N=C2S1,inactive
9,COc1ccc(N2CCN(S(=O)(=O)c3ccc4c(c3)NC(=O)C(C)C(=O)N4)CC2)cc1 (stereo unspecified),inactive
10,COc1ccc2cc(C(=O)O)n(CC(=O)c3ccccc3)c2c1,inactive
11,COc1ccc(S(=O)(=O)N2CCN(C(=O)NC3CCCCC3)CC2)cc1,inactive
12,Cc1ccc(S(=O)(=O)N(C)CC(=O)NCCc2c[nH]c3ccccc23)cc1,inactive
13,c1ccc(C2CCC(N3CCC(N4CCCCC4)CC3)CC2)cc1 (stereo unspecified),10.4 µM (active)
14,NC(=O)c1ccc(CN2CCC(Cc3ccccc3)CC2)cc1,inactive
15,CC(NC(=O)c1ccccc1F)c1cccc2ccccc12 (stereo unspecified),inactive
16,Cc1ccc2c(c1)N(CC(=O)NCC1CCCO1)C(=O)CO2 (stereo unspecified),inactive
17,CCc1nc(SCC(=O)Nc2ccccc2OC)n[nH]1,inactive
18,Cc1ccc(N2CC(C(=O)Nc3cc(Cl)ccc3-n3cncn3)CC2=O)cc1 (stereo unspecified),inactive
19,C/C(=N\NC(=O)c1nc(C)cc(C)n1)c1ccccc1,inactive
20,COc1cc(-c2n[nH]c(=S)n2Cc2ccccc2)cc(OC)c1OC,inactive
21,COc1cccc(C(=O)Nc2nnc(S(=O)(=O)N(C)c3ccccc3)s2)c1,inactive
22,CCCOC(=O)c1cc2ccccc2oc1=O,inactive

row,Structure (SMILES),Potency
1,O=C(CN1CCc2cc3c(cc2C1)OCCCO3)Nc1ccccc1,inactive
2,CC(NC(=O)CNC(=O)Cc1cccc2ccccc12)c1ccc(S(N)(=O)=O)cc1 (stereo unspecified),inactive
3,CC(=O)OC(COc1ccc(F)cc1)Cn1cnc2ccccc21 (stereo unspecified),inactive
4,Cc1cccc([C@@H]2[C@@H]3C(=O)N(Cc4ccccc4)C(=O)[C@@H]3[C@]3(Cc4ccc(Cl)cc4)C(=O)N(c4cccc(Cl)c4)C(=O)N23)c1,4.15 µM (active)
5,COc1ccc(CC(=O)N/N=C(\C)c2ccccn2)cc1,3.29 µM (active)
6,COc1ccccc1CNC(=O)C1CCN(C(=O)[C@@H]2Cc3ccccc3CN2)CC1,inactive
7,COc1ccc(OC)c(/C(C)=N\NC(=O)c2cc3cc(Cl)ccc3n2C)c1,inactive
8,COc1ccccc1C(=O)N1CC2(C)CC1CC(C)(C)C2 (stereo unspecified),inactive
9,CCN1CCCC1Cn1cnc2c([nH]c3cc(OC)ccc32)c1=O (stereo unspecified),inactive
10,CNc1nc(-c2ccccc2)cc(-c2ccccc2)n1,inactive
11,CSc1ccc(C(=O)C2CCCN(Cc3ccn[nH]3)C2)cc1 (stereo unspecified),inactive
12,CS(=O)(=O)N1CCc2cc(C(=O)Nc3ccccc3Br)ccc21,inactive
13,COc1ccccc1C(=O)NCCC(=O)NC1=NCCS1,inactive
14,CC(=O)Nc1ccc(SC[C@H](Cc2ccccc2)N2CC[C@@H](C)CCC2=O)cc1,6.57 µM (active)
15,Fc1cc(Br)ccc1NC(=S)Nc1cccnc1,inactive
16,Cc1cccc(-n2c(SCC(=O)Nc3cccc(S(=O)(=O)NC4=NCCCCC4)c3)nc3ccccc3c2=O)c1C,13.1 µM (active)
17,COc1ccc(NC(=S)NC2CCS(=O)(=O)C2)cc1 (stereo unspecified),inactive
18,CCOc1ccccc1NC(=O)CCS(=O)(=O)c1cccc2nsnc12,inactive
19,Cc1ccc(NS(=O)(=O)c2ccc3c(c2)NC(=O)CO3)cc1,inactive
20,O=C1COc2ccc(S(=O)(=O)NCCc3ccc(Cl)cc3)cc2N1,inactive
21,Cc1cc2cc(CNC(=O)c3ccc(S(=O)(=O)N4CCOCC4)cc3)ccc2[nH]1,13.1 µM (active)
22,O=C(NCc1ccco1)/C(=C/c1cccc([N+](=O)[O-])c1)NC(=O)c1ccco1,inactive

row,Structure (SMILES),Potency
1,CCn1c(=S)sc2c(=O)n(CC(=O)Nc3ccc(OC)cc3)c(C)nc21,inactive
2,COc1ccc(NS(=O)(=O)c2ccc3oc(SCC(N)=O)nc3c2)cc1,inactive
3,COC(=O)c1ccc(NC(=O)CSc2nnc(C3CC3)n2C)cc1,inactive
4,O=C(OCC1OC(Oc2ccc(O)cc2)C(O)C(O)C1O)c1ccccc1 (stereo unspecified),inactive
5,CC(=O)Nc1ccc(NC(=O)CSc2nnc(C3CC3)n2-c2ccccc2)cc1,inactive
6,Cc1cc(-c2nnc(SCC(=O)Nc3ccc(F)cc3)n2N)n[nH]1,inactive
7,COc1cccc(-c2ccc3c(c2)S(=O)(=O)c2cccc(C(=O)O)c2C3=O)c1OC,inactive
8,COc1ccc(CCN(C)C(=O)C2CCCN(Cc3ccc(OC)c(OC)c3)C2)cc1OC (stereo unspecified),inactive
9,CCOc1ccc(-c2cc(C)[n+](CCN(CC)CC)c(-c3ccc(OCC)cc3)c2)cc1,0.329 µM (active)
10,Cc1ccc(C(=O)N2CCC(n3nccc3NC(=O)Nc3cccc(F)c3)CC2)cn1,inactive
11,COc1cccc(OC)c1C(=O)NC(=S)Nc1ccc(N2CCOCC2)c(Cl)c1,14.7 µM (active)
12,O=C(NCc1ccccc1)C(c1ccccc1)N(C(=O)c1csnn1)c1ccc(F)cc1 (stereo unspecified),inactive
13,CCOc1ccc(NC(=O)c2cc(C)nc3ccccc23)cc1,inactive
14,CC1CCN(C(=O)CCNC(=O)c2ccccc2)CC1,inactive
15,COc1ccccc1NC(=O)Nc1nnc(Cc2ccc(F)cc2)s1,inactive
16,CCc1nn(CC(=O)N2CCN(CC)CC2)c(=O)c2cccn12,inactive
17,COc1ccccc1OCCCC(=O)Nc1ccc2c(c1)OCCO2,inactive
18,COc1ccc(CC(=O)OC(C)C(=O)Nc2ccc(S(N)(=O)=O)cc2)cc1 (stereo unspecified),inactive
